Test results: PubChem BioAssay
The source made the active and inactive calls. Unless noted, the rule behind the calls is not given here.

Columns and labels:
[1] = liver-stage malaria parasite load reduction – cell-based, known kinase inhibitor set, luminescence, hepatoma host viability (AID 624392); settings: Plasmodium liver stage in hepatoma cells, luciferase luminescence, concentration not given here; liver cell % of control: measured here: host liver cell viability; parasite % of control: stronger effect = lower value;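 note: infected cells incubated roughly two days before readout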
[2] = altered dexamethasone sensitivity, NF-kB reporter, cell-based, luciferase, IL-1B stimulus (AID 624486); settings: IL-1B + dexamethasone, luminescence; percent of negative control (+Dex): actives lie on both sides, concentration not given here; z-score: measured here: IL-1B alone, no Dex;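 for percent of negative control (+Dex): 100% = mean signal of vehicle control wells on the plate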
[3] = C. elegans survival during P. aeruginosa infection – whole organism (AID 651566);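 note: tested at 14 µM; sign flipped so higher z means a lower ratio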; settings: C. elegans killed by P. aeruginosa, survival ratio
[4] = pro-inflammatory signaling induction in mouse macrophages – cell-based, murine, luminescence (AID 652131); settings: murine macrophage pro-inflammatory reporter, stronger effect = higher value
[5] = inducers of IRF3 signaling, differentiated THP-1 – cell-based, PMA-stimulated THP-1, luminescence (AID 1053176); settings: PMA-differentiated THP-1, IRF3 reporter luminescence; stronger effect = higher value
[6] = MELAS cybrid and Rieske KO viability enhancers – cell-based, MELAS cybrids, Rieske KO mouse fibroblasts, CellTiter-Glo, primary screen (AID 1508586;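 active = mean z-score across replicates of 1.96 or higher in either the MELAS or the Rieske mutant cell line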;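 note: z relative to plate mean and SD of compound and empty wells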); settings: low glucose
[7] = Wnt pathway potentiators raising nuclear beta-catenin – imaging, WNT3A-conditioned medium, mouse C2C12, NPC library, primary screen (AID 1117326; in the data active = nuclear beta-catenin stimulation mostly above about 4.2%, no sharp cut-off; inactive = mostly below about 10%); settings: stronger effect = higher value
[8] = stimulators of insulin release from INS-1E, primary screen, cell-based, 5 mM glucose, NPC library (AID 1117329;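 active = compound raises insulin release from rat beta cells at 5 mM glucose, no numeric limit stated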); settings: rat INS-1E insulin secretion, at 10 µM, stronger effect = higher value
[9] = growth inhibition of GSK3B-pretreated HCT116 cells – cell-based, CellTiter-Glo, 0.2 to 20 µM (AID 1117336;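 active = compounds lowering colon cancer cell viability after pretreatment blocking the GSK3B kinase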); settings: HCT116 viability after GSK3B inhibitor, at 20 µM, stronger effect = higher value
[10] = inhibition of endothelial tube formation, primary screen, imaging, VEGF stimulated, CD31 staining, tube area, NPC library (AID 1117340;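 active = compound that reduces growth-factor-driven endothelial tube area in a mixed cell culture, no cutoff stated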); settings: VEGF-stimulated ADSC/ECFC co-culture, at 10 µM, stronger effect = higher value
[11] = GLP1 release stimulators, primary, NCI-H716, NPC library (AID 1117341;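 active = compound raises GLP1 secretion from the human gut endocrine cells, with no numeric limit stated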); settings: NCI-H716 cells, at 10 µM, stronger effect = higher value
[12] = HCT116 colon cancer cell growth inhibition, primary screen, CellTiter-Glo luminescence, NPC library (AID 1117342;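 active = compounds that lower survival of HCT116 colon cancer cells in the luminescence readout, no numeric limit stated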); settings: at 20 µM (top of the series)
[13] = reduced SW480 viability measured with CellTiter-Glo, NPC library, primary (AID 1117343;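 active = compounds that lower viability of the colon cancer cells in the luminescence readout, with no numeric limit stated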); settings: CellTiter-Glo luminescence; at 20 µM (top of the series)
[14] = NPC library primary testing for decreased DLD-1 cell viability via CellTiter-Glo (AID 1117346;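 active = compounds that lower survival of DLD-1 colon cancer cells in the luminescence readout, no cutoff given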); settings: DLD-1 viability, CellTiter-Glo luminescence; at 20 µM (top of the series)
[15] = MELAS cybrid survival, CellTiter-Glo 48 h, stronger effect = higher value
[16] = Rieske KO mouse fibroblast survival, CellTiter-Glo 72 h

CS(=O)(=O)CCNCc1ccc(-c2ccc3ncnc(Nc4ccc(OCc5ccccc5)c(Br)c4)c3c2)o1
-0.54: z-score [2]
inactive: parasite % of control [1] 127% | percent of negative control (+Dex) [2] 82% | z-score [3] 0.135 | z-score [4] 2.09 | fraction signal [5] 0.0015 | z-score [6, 15] 0.203
-0.567: z-score [6, 16]
107%: liver cell % of control [1]

Fc1ccc(-c2ncn(C3CCNCC3)c2-c2ccnc(Oc3cccc(C(F)(F)F)c3)n2)cc1
0.355: z-score [2]
inactive: parasite % of control [1] 156% | percent of negative control (+Dex) [2] 97% | z-score [3] 0.19 | z-score [4] -0.64 | fraction signal [5] 0.0045 | z-score [6, 15] -0.429
-0.412: z-score [6, 16]
97%: liver cell % of control [1]

Cc1nc(-c2ccc(Cl)cc2)oc1COC(C)(C)C(=O)O
0.6%: nuclear beta-catenin stimulation ([7]; stimulation, at 2 µM)
inactive: nuclear beta-catenin stimulation ([7]; at 10 µM) 0.5% | insulin secretion stimulation [8] 3.1% | viability decrease [9] -10.1% | tube area decrease [10] 9.7% | GLP1 secretion stimulation [11] -2.6% | inhibition of viability [12] 8.5% | viability decrease (inhibition) [13] 14.8%
active: viability decrease (inhibition) [14] 10%

CCCCN(CCN(CCCC)C(=O)N1CCOCC1)C(=O)N1CCOCC1
1%: nuclear beta-catenin stimulation ([7]; stimulation, at 2 µM)
inactive: nuclear beta-catenin stimulation ([7]; at 10 µM) 1.4% | insulin secretion stimulation [8] 1.1% | viability decrease [9] -64.8% | tube area decrease [10] 17.8% | GLP1 secretion stimulation [11] 0.9% | inhibition of viability [12] 25.7% | viability decrease (inhibition) [13] 2.8% | viability decrease (inhibition) [14] 24.1%

O=S(=O)(CCNCc1ccc(-c2ccc3ncnc(Nc4ccc(OCc5cccc(F)c5)c(Cl)c4)c3c2)o1)c1ccccc1
inactive: parasite % of control [1] 102% | percent of negative control (+Dex) [2] 96.5% | z-score [3] -0.37 | z-score [4] 3.07 | fraction signal [5] -0.004 | z-score [6, 15] 0.171
-0.45: z-score [6, 16]
108%: liver cell % of control [1]
-0.355: z-score [2]

O=C1Nc2ccccc2C1(c1ccc(O)cc1)c1ccc(O)cc1
active: viability decrease [9] 54.5% | inhibition of viability [12] 71.7% | viability decrease (inhibition) [14] 56.5%
inactive: nuclear beta-catenin stimulation ([7]; at 10 µM) -0.4% | insulin secretion stimulation [8] 0.6% | tube area decrease [10] 16.2% | GLP1 secretion stimulation [11] 5.4% | viability decrease (inhibition) [13] 38.2%
-1.6%: nuclear beta-catenin stimulation ([7]; stimulation, at 2 µM)

Fc1ccc(-c2ncn(C3CCNCC3)c2-c2ccnc(Oc3cccc(F)c3)n2)cc1
0.615: z-score [2]
80.2%: liver cell % of control [1]
inactive: parasite % of control [1] 175% | percent of negative control (+Dex) [2] 111% | z-score [3] -0.555 | z-score [4] -0.299 | fraction signal [5] -0.0075 | z-score [6, 15] -0.13
-0.344: z-score [6, 16]

Cc1cccc(C)c1NC(=O)c1cc(S(N)(=O)=O)c(Cl)cc1O
0.7%: nuclear beta-catenin stimulation ([7]; stimulation, at 2 µM)
inactive: nuclear beta-catenin stimulation ([7]; at 10 µM) -1.8% | insulin secretion stimulation [8] -1.9% | viability decrease [9] -8.6% | tube area decrease [10] -2.4% | GLP1 secretion stimulation [11] -2.3% | inhibition of viability [12] -3.4% | viability decrease (inhibition) [13] 3.4% | viability decrease (inhibition) [14] -5.4%

COc1ccc2nc(NC(=O)Nc3ccccc3)sc2c1
inactive: nuclear beta-catenin stimulation ([7]; at 10 µM) 0.5% | insulin secretion stimulation [8] 1.3% | viability decrease [9] 11.7% | tube area decrease [10] 2.4% | GLP1 secretion stimulation [11] -1.4% | inhibition of viability [12] 43% | viability decrease (inhibition) [13] -1.6% | viability decrease (inhibition) [14] 24%
0%: nuclear beta-catenin stimulation ([7]; stimulation, at 2 µM)

CCOC(=O)N1CCC(n2c(=O)[nH]c3cc(Cl)ccc32)CC1
inactive: nuclear beta-catenin stimulation ([7]; at 10 µM) -2.8% | insulin secretion stimulation [8] -5.2% | viability decrease [9] 15.6% | tube area decrease [10] 14.4% | GLP1 secretion stimulation [11] -8.8% | inhibition of viability [12] 49.4% | viability decrease (inhibition) [13] 19.8% | viability decrease (inhibition) [14] 0.5%
-0.2%: nuclear beta-catenin stimulation ([7]; stimulation, at 2 µM)

O=C(c1ccccc1)C(O)c1ccccc1 (stereo not drawn)
inactive: nuclear beta-catenin stimulation ([7]; at 10 µM) 0.5% | insulin secretion stimulation [8] -1.6% | viability decrease [9] -1.05% | tube area decrease [10] -9.2% | GLP1 secretion stimulation [11] -0.3% | inhibition of viability [12] 2.8% | viability decrease (inhibition) [13] 9.2% | viability decrease (inhibition) [14] 6.95%
0.8%: nuclear beta-catenin stimulation ([7]; stimulation, at 2 µM)

COCCc1ccc(OCC2CO2)cc1 (stereo not drawn)
0.3%: nuclear beta-catenin stimulation ([7]; stimulation, at 2 µM)
inactive: nuclear beta-catenin stimulation ([7]; at 10 µM) 0.9% | insulin secretion stimulation [8] 0.8% | viability decrease [9] -8% | tube area decrease [10] -12.7% | GLP1 secretion stimulation [11] 0.8% | inhibition of viability [12] -0.6% | viability decrease (inhibition) [13] 14.3% | viability decrease (inhibition) [14] 3.3%

CC(C)[C@H](N)C(=O)O
active: viability decrease (inhibition) [13] 11.9%
inactive: nuclear beta-catenin stimulation ([7]; at 10 µM) -0.1% | insulin secretion stimulation [8] 0.4% | viability decrease [9] -2.3% | tube area decrease [10] -14.8% | GLP1 secretion stimulation [11] -4.1% | inhibition of viability [12] 1.3% | viability decrease (inhibition) [14] 14.8%
1.3%: nuclear beta-catenin stimulation ([7]; stimulation, at 2 µM)

Cn1c(O)c(N=NC(N)=S)c2ccccc21
3.1%: nuclear beta-catenin stimulation ([7]; stimulation, at 2 µM)
inactive: nuclear beta-catenin stimulation ([7]; at 10 µM) 2.5% | insulin secretion stimulation [8] 2% | viability decrease [9] 13.8% | tube area decrease [10] 28.1% | GLP1 secretion stimulation [11] -3.5% | inhibition of viability [12] 39.9% | viability decrease (inhibition) [13] 30.4% | viability decrease (inhibition) [14] 12.2%

CCOC(=O)[C@H](CCc1ccccc1)N[C@@H](C)C(=O)N(CC(=O)O)C1Cc2ccccc2C1
0.4%: nuclear beta-catenin stimulation ([7]; stimulation, at 2 µM)
inactive: nuclear beta-catenin stimulation ([7]; at 10 µM) 1% | insulin secretion stimulation [8] 1.15% | viability decrease [9] -0.3% | tube area decrease [10] 4.9% | GLP1 secretion stimulation [11] 3.1% | inhibition of viability [12] 10.2% | viability decrease (inhibition) [13] -7.1% | viability decrease (inhibition) [14] -2.9%

O=C1c2ccccc2CCc2ccccc21
-0.9%: nuclear beta-catenin stimulation ([7]; stimulation, at 2 µM)
inactive: nuclear beta-catenin stimulation ([7]; at 10 µM) 0.9% | insulin secretion stimulation [8] 2.7% | viability decrease [9] 7% | tube area decrease [10] -5.3% | GLP1 secretion stimulation [11] -1.2% | inhibition of viability [12] 4.6% | viability decrease (inhibition) [13] -8.4% | viability decrease (inhibition) [14] 9.1%

CC(C)(C)C(=O)NCCCC(=O)O
2.4%: nuclear beta-catenin stimulation ([7]; stimulation, at 2 µM)
inactive: nuclear beta-catenin stimulation ([7]; at 10 µM) -1.1% | insulin secretion stimulation [8] 2.7% | viability decrease [9] -7.9% | tube area decrease [10] 2% | GLP1 secretion stimulation [11] -3.9% | inhibition of viability [12] -1.1% | viability decrease (inhibition) [13] -0.2% | viability decrease (inhibition) [14] -16.7%

COc1cc(S(N)(=O)=O)cc(C(=O)O)c1OC
3.5%: nuclear beta-catenin stimulation ([7]; stimulation, at 2 µM)
inactive: nuclear beta-catenin stimulation ([7]; at 10 µM) -0.6% | insulin secretion stimulation [8] 1.2% | viability decrease [9] 16.8% | GLP1 secretion stimulation [11] -1% | inhibition of viability [12] 23.4% | viability decrease (inhibition) [13] 18.9% | viability decrease (inhibition) [14] -9.9%
active: tube area decrease [10] -3.6%

CCCCCCCCCCCCCCCCCCNC(=O)OC1CCN(C(=O)OC[C@H](COC(=O)N(Cc2cccc[n+]2CC)C(=O)c2ccccc2OC)OC)CC1
0.5%: nuclear beta-catenin stimulation ([7]; stimulation, at 2 µM)
active: insulin secretion stimulation [8] 117% | viability decrease [9] 110% | tube area decrease [10] 111% | GLP1 secretion stimulation [11] 213% | inhibition of viability [12] 112% | viability decrease (inhibition) [13] 131% | viability decrease (inhibition) [14] 101%
inactive: nuclear beta-catenin stimulation ([7]; at 10 µM) 10.2%

CCC(=O)O
1.3%: nuclear beta-catenin stimulation ([7]; stimulation, at 2 µM)
inactive: nuclear beta-catenin stimulation ([7]; at 10 µM) -0.6% | insulin secretion stimulation [8] 3.2% | viability decrease [9] -1.2% | tube area decrease [10] -25.7% | GLP1 secretion stimulation [11] -3% | inhibition of viability [12] 3.7% | viability decrease (inhibition) [13] -0.5% | viability decrease (inhibition) [14] 3.7%

O=C1[C@@H]2[C@H]3CC[C@H](C3)[C@@H]2C(=O)N1CCCCN1CCN(c2ncccn2)CC1
inactive: nuclear beta-catenin stimulation ([7]; at 10 µM) 10% | insulin secretion stimulation [8] 3.2% | viability decrease [9] -0.8% | tube area decrease [10] 0.8% | GLP1 secretion stimulation [11] 1.5% | inhibition of viability [12] 45.5% | viability decrease (inhibition) [13] 12.8% | viability decrease (inhibition) [14] 1.2%
34.2%: nuclear beta-catenin stimulation ([7]; stimulation, at 2 µM)

CCC(=C(CC)c1ccc(OP(=O)(O)O)cc1)c1ccc(OP(=O)(O)O)cc1
inactive: nuclear beta-catenin stimulation ([7]; at 10 µM) -1.3% | insulin secretion stimulation [8] -1.8% | viability decrease [9] -26.4% | tube area decrease [10] 3.7% | GLP1 secretion stimulation [11] -1.8% | inhibition of viability [12] -0.4% | viability decrease (inhibition) [13] -2.6% | viability decrease (inhibition) [14] 10.2%
1.7%: nuclear beta-catenin stimulation ([7]; stimulation, at 2 µM)
